Assay outcomes from PubChem BioAssay.
Compounds with a hit are over-represented: about 3.4% of the library has one in this group of screens.
FBW7 activator: human FBW7 E3 ligase activation, primary screen. AID 1259310. AlphaScreen FBW7–phospho-cyclin E peptide binding, activator screen. Q969H0. 650,000 compounds, 0.13% hits. normalized activity (activation), % at 26.1 µM; in the data active means normalized activity above about 1.9%;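 further: purified mutant Fbw7 with reduced substrate affinity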
Target sequence (Q969H0 whole entry, looked up): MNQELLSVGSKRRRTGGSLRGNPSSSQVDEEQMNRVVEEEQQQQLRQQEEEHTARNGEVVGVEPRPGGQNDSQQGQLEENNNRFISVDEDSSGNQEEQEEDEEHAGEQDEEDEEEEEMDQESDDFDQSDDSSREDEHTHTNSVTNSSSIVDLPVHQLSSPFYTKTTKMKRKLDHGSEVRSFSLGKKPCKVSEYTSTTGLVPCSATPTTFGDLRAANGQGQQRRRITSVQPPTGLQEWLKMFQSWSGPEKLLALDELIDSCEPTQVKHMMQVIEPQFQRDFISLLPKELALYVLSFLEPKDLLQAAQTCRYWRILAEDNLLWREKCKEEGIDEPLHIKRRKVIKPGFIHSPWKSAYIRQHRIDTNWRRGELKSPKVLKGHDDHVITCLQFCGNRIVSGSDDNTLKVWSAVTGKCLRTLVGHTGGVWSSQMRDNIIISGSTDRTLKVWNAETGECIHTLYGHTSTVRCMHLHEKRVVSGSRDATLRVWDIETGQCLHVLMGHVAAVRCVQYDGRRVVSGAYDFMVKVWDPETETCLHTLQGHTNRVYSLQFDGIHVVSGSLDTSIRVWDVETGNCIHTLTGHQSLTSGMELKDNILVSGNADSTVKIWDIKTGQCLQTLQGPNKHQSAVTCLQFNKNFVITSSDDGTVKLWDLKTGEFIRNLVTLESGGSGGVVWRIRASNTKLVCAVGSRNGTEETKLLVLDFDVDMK
TEAD-YAP block: TEAD-YAP interaction inhibition. AID 1259422. HEK-TIYL cells, TEAD-Gal4/YAP UAS-luciferase luminescence. inhibition, % at 9.12 µM. 640,000 compounds, 1.4% hits; in the data active means inhibition above about 32%;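 further: 0% = median of test compound wells and 100% = reference inhibitor wells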
MITF inh: human MITF inhibition, primary screen. inhibition, % at 2.6 µM. AlphaScreen MITF homodimerization, bead proximity signal. AID 1259374. 650,000 compounds, 0.91% hits; in the data active means inhibition above about 50%;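 further: 0% = vehicle wells with protein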
GPR151 activ: activators of human GPR151; Q8TDV0; PathHunter beta-arrestin GPR151 cells, luminescence; activation, % at 11.2 µM; 650,000 compounds, 1% hits; AID 1508602; in the data active means activation above about 4.9%;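 further: 0% = median of compound wells and 100% = cells with positive control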
GPR151 confirm: confirmation of human GPR151 activators. shares compounds with GPR151 activ. activation, % at 11.2 µM. 6,700 tested, under 10 active. GPR151 PathHunter beta-arrestin cells, luminescence, 90 min; % of EA-reagent control over plate median;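 active means mean percent activation across replicates above the confirmation screen cutoff of 4.91%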
GPR119 counter: activates human GPR119 in a GPR151 counter-screen; shares compounds with GPR151 activ; GPR119 PathHunter beta-arrestin cells, luminescence, 90 min; 0 = compound-well median, 100 = enzyme-acceptor control; activation, % at 11.2 µM; 6,700 compounds, 0.3% hits; AID 1508611;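 active means mean percent activation in the counterscreen above 29.09%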;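 further: counterscreen on off-target GPR119 to flag nonselective hits from the GPR151 activator screen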
* marks the source's active call; other numbers are inactive results; · = no result shown; ! = not active in a repeat.

SMILES	FBW7 activator	TEAD-YAP block	MITF inh	GPR151 activ	GPR151 confirm	GPR119 counter
COc1ccc(CCNC(=O)c2cc(-c3cccc(OC)c3)nc3ccccc23)cc1	1	9	0	-2	·	·
Cc1ccc(N2CC(=O)Nc3c(sc4nc(C)cc(C)c34)C2=O)cc1	0	3	-6	2	·	·
Nc1c(C(=O)c2ccccc2)sc2nc3c(c(-c4cccs4)c12)CCCC3	1	-10	23	-2	·	·
Cc1cc(C)c2nc(N(CCn3cccn3)C(=O)C3CC3)sc2c1	0	-7	9	6.1*	0	-2
O=C(CCCNC(=O)OCc1ccccc1)OCN1C(=O)c2ccccc2C1=O	0	4	-4	1	·	·
CC(=O)/C=C1\N(C)c2ccccc2C1(C)C	0	-10	10	1	·	·
CC(C)C(=O)N=C1SC2CS(=O)(=O)CC2N1c1cccc(C(F)(F)F)c1 (stereo unspecified)	0	5	-6	7.5*	1	-12
Clc1ccc(CSc2ncnc3nc[nH]c23)cc1	0	-4	10	6.6*	0	-5
COc1ccc(-c2cnc(NCCc3c[nH]c4ccccc34)nc2)cc1	0	-11	0	5.2*	0	-8
O=C(c1ccco1)N1CCN(c2nccn3c(-c4cccc(Cl)c4)cnc23)CC1	0	-1	18	6.9*	1	21
COC(=O)c1sc2cc([N+](=O)[O-])cc(Sc3ccccc3)c2c1N	0	1	-1	0	·	·
COc1ccc(NC(=S)NNS(=O)(=O)c2cccc([N+](=O)[O-])c2)cc1	0	-11	-24	4.9*	0	-13
Nc1cccc(-c2cccc(C(=O)NC3CCN(Cc4ccccc4)CC3)n2)c1	0	-2	15	5.3*	1	-5
Cc1cccc(NC(=O)CSc2nc3n[nH]c(C)c3c(=N)n2-c2ccc(Br)cc2)c1	0	3	3	5.8*	0	5
CCC(C)c1ccccc1NC(=S)NC(C)=O (stereo unspecified)	0	11	6	31*	1	8
CCOc1ccc(N2CC(NC(=O)Nc3ccccn3)CC2=O)cc1 (stereo unspecified)	0	5	-8	2	·	·
CCN1CCN(CCCN2C(=S)N(c3ccc(Cl)cc3)C(=O)C2CC(=O)Nc2ccc(OC)cc2)CC1 (stereo unspecified)	1	-2	0	0	·	·
COc1ccccc1N1CCN(C2CCCN(Cc3cccn3-c3cccnc3)C2)CC1 (stereo unspecified)	0	4	4	7.5*	0	4
COc1cc([N+](=O)[O-])ccc1NC(=O)c1oc(=O)c2ccccc2c1-c1ccc(C)cc1	0	-5	9	5.7*	0	16
COc1ccc(OC)c(CN2CCC(C(N)=O)CC2)c1	0	1	2	2	·	·
CC12C=CC(=O)C=C1CC[C@@H]1[C@@H]2[C@@H](O)CC2(C)[C@H]1CC[C@]2(O)C(=O)CO (stereo partly specified)	0	·	15	-1	·	·
CCOc1ccc(NC(=O)c2sc3ncnc(N4CCCCC4C)c3c2C)cc1 (stereo unspecified)	0	-2	10	2	·	·
O=C(CCc1nnc(CCc2c[nH]c3ccccc23)o1)NCC1CC1	0	3	3	5.4*	1	8
CC(C)n1c2ccccc2c2n[nH]c(=S)nc21	0	-4	-14	6.7*	0	-1
O=C(c1ccc(OCCN2CCCCC2)cc1)c1c(-c2ccc(O)cc2)sc2cc(O)ccc12	0	-12	-11	5.0*!	-1	-10
SMILES	FBW7 activator	TEAD-YAP block	MITF inh	GPR151 activ	GPR151 confirm	GPR119 counter
CCOc1ccccc1/C=C1\Oc2c(ccc(O)c2CN2CCN(CCO)CC2)C1=O	0	1	2	6.8*	0	6
NC(=O)c1ccc(NC(=O)COC(=O)c2cc3c(s2)CCC3)cc1	0	1	49	-1	·	·
COc1ccc(-c2nc(NCCN(C(C)C)C(C)C)c3ncn(-c4ccsc4)c3n2)cc1	0	7	-8	-1	·	·
C#C[C@]1(OC(C)=O)CC[C@H]2[C@@H]3CCC4=CC(=O)CC[C@@H]4[C@H]3CCC21C (stereo partly specified)	0	·	-1	9.3*	-1	-4
COc1ccc(S(=O)(=O)Oc2cccc(C=C3C(=O)NC(=O)NC3=O)c2)cc1	-1	-10	-5	6.1*	0	8
Cc1oc(C(=O)O)cc1CSCc1ccoc1C(=O)O	0	0	3	6.1*	1	-2
